Source: PubChem
A selection: hits, their analogues and other compounds. The true share with any hit is near 1.5%.
MbtI inh – MbtI salicylate synthase inhibitors, primary screen, biochemical, fluorescence intensity. P9WFX0. purified MbtI enzyme, fluorescence intensity read-out. inhibition, % (no concentration beside the values). 0.89% of 100,000 active. AID 493033, 2011; in the data active = inhibition mostly above about 56%, no sharp cut-off; inactive = mostly below about 77%
PV pol inh – poliovirus RdRp elongation inhibitors, primary screen, biochemical, fluorescence polarization, total intensity | Genome polyprotein (Poliovirus type 1 (strain Mahoney)), P03300 | poliovirus polymerase elongation; active compounds read low | % elongation, % (compound at 16.7 µg/mL) | 0.66% of 150,000 active; in the data active = % elongation below about 90%
MenB inh – M. tuberculosis MenB inhibitors, primary screen, biochemical, absorbance | 1,4-dihydroxy-2-naphthoyl-CoA synthase (Mycobacterium tuberculosis (strain ATCC 25618 / … | AID 540299, 2011 | MenB enzyme assay, absorbance read-out | 0.43% of 100,000 active | inhibition, % (test concentration not listed); in the data active = inhibition above about 21%, passing the limit was not always enough
Target sequence (P9WNP5 whole entry, looked up): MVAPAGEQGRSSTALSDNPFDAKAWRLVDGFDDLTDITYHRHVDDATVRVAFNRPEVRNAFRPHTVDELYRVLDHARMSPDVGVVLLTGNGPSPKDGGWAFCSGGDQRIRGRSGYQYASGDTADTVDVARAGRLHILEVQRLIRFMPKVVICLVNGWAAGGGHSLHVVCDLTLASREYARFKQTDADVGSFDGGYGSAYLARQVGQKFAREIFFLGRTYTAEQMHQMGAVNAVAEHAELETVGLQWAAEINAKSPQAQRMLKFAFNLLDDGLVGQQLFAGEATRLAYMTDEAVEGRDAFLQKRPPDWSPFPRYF
The depositor's hits bear a star; i = inactive; . = no result shown.

SMILES	MbtI inh	PV pol inh	MenB inh
CCOC(=O)c1cnn(-c2ccccc2)c1NC(=O)c1ccco1	-9.4	103.0	-21.0
O=c1[nH]c(-c2ccccc2O)nc2sc3c(c12)CCCC3	.	89.0*	-4.3
CC(Cn1c(=S)[nH]c2c(oc3ccccc32)c1=O)c1ccccc1 (stereo unspecified)	-4.2	102.0	-23.3
CCn1c(C)nc2cc(S(N)(=O)=O)ccc21	-10.7	.	.
CC(C#N)(NC(=O)COc1ccccc1Br)C1CC1 (stereo unspecified)	-5.7	104.0	-49.9
O=c1c(Cl)c(Cl)cnn1Cc1ccccc1	21.8	97.0	-20.0
O=C(CC(Sc1ccc(Br)cc1)C(=O)O)c1ccc(Cl)cc1 (stereo unspecified)	.	85.0*	25.8
CCN1CCN(Cc2ccc(NC(=O)Cc3nc(-c4ccc(OC)cc4)no3)cc2)CC1	-13.6	100.0	-7.8
O=C(c1cn[nH]c1)c1cc(Cl)cc(Cl)c1O	0.1	107.0	-11.4
CCc1c(C)sc(NC(=O)/C=C/c2cccs2)c1C(=O)OC	-17.9	100.0	-42.3
CN(C)/C=C1/N=C(c2ccccc2)OC1=O	10.8	100.0	3.7
Cc1ccc(Sc2nn(C)c(=O)n(C)c2=O)cc1C	3.6	101.0	-19.8
c1ccc(CCCc2nn3c(-c4cccs4)nnc3s2)cc1	64.6	105.0	-66.6
CS(=O)(=O)c1nnnn1-c1ccc2c(c1)OCO2	0.4	100.0	-12.7
CNC(=S)N/N=C(\C)c1ccccc1OC	2.5	104.0	-54.2
O=C(O)Cn1nnc(-c2ccncc2)n1	35.0	102.0	-45.7
O=S(=O)(c1cccc2ccccc12)N1CCCCC1	14.7	100.0	-40.1
CN=C1SC(CC(=O)Nc2ccccc2)C(=O)N1C (stereo unspecified)	-7.5	.	-7.9
Cc1nc(C(F)(F)F)ccc1C(=O)NCC(O)c1ccccc1 (stereo unspecified)	-14.6	88.0*	-2.2
CC1=CC(=O)C(CCCC2=CC(=O)C=CC2=O)=CC1=O	100.3*	102.0	-0.1
CC(CC(=O)NC1CCCC1)CC1=NS(=O)(=O)c2ccccc2N1 (stereo unspecified)	-15.4	102.0	-4.5
Cc1cc2nn(-c3ccc(Cl)cc3)nc2cc1NC(=O)c1ccco1	5.6	103.0	11.5
Cc1cccc(NC(=S)Nc2ccc(N(C)C)cc2)c1	15.9	99.0	-19.0
CC(C)(C)C(O)Cn1c(=N)n(CCN2CCCCC2)c2ccccc21 (stereo unspecified)	-2.8	101.0	10.1
N#CC1=C2SCN(C3CCCCC3)CN2C(=O)CC1c1c(F)cccc1Cl (stereo unspecified)	.	69.0*	.
SMILES	MbtI inh	PV pol inh	MenB inh
COc1cc(NC(=O)c2cnc(N3CCCC3)nc2)cc(OC)c1OC	9.4	103.0	-18.0
CCO/C=C1\C(=O)N(Cc2ccccc2)C(=O)c2ccccc21	-5.3	62.0*	.
COc1cccc(C2CC(=O)NC(SC)=C2C#N)c1 (stereo unspecified)	-7.8	104.0	-12.7
COc1ccc(CNC(=O)Nc2cn(CC(C)C)c(=O)c3ccccc23)cc1	.	60.0*	.
O=c1c2ccccc2n2c(-c3ccc(F)c(F)c3)nnc2n1CCc1ccccc1	.	105.0	.
CCOc1ccc(OCCCCN(C)C)cc1	1.4	101.0	-29.5
CCOc1ccc(CC(=O)Nc2cccc(-c3ccc(N4CCOCC4)nn3)c2)cc1	12.7	101.0	11.6
O=c1[nH]c2cc3c(cc2[nH]c1=O)OCCO3	-47.8	100.0	-15.8
CC(O)(CC(=O)O)C(F)(F)F (stereo unspecified)	-18.9	96.0	0.7
COC(=O)/C=C1/OC(c2ccccc2)=CC1=O	89.4*	139.0	-25.4
CCC(C)Sc1n[nH]c(=S)s1 (stereo unspecified)	99.0*	101.0	6.0
CCCOc1ccc(C(=O)O)cc1	-5.4	103.0	.
O=C1c2ccccc2C(=O)N1CCCc1nn2c(-c3cccnc3)nnc2s1	63.7*	105.0	-17.2
O=C(CCCN1C(=O)c2ccccc2C1=O)OCc1nc2ccc(Cl)cc2n1CCO	5.8	112.0	5.9
NCCc1cnn(-c2ccccc2)c1	-5.2	106.0	-52.9
O=C(NC(=S)NCc1ccccc1)C1CCCC1	75.8*	99.0	-24.3
N#CC1=C2SCN(C3CCCCC3)CN2C(=O)CC1c1ccc(F)cc1 (stereo unspecified)	.	84.0*	.
O=C(O)/C=C1\OC(=O)c2ccccc21	-0.6	106.0	-5.7
Oc1ccc(-c2ccccc2)cc1	-8.2	.	.
CCOC(=O)c1c(-c2ccccc2)csc1NC(=O)c1cc(-c2ccc(F)cc2)on1	.	89.0*	.
O=C(O)c1cccnc1SCC(=O)N1c2ccccc2CCc2ccccc21	19.1	104.0	-20.8
C=CCn1c(SCC2=C(C(=O)OCC)C(C)NC(=O)N2)nnc1-c1ccoc1C (stereo unspecified)	-8.9	108.0	-25.2
CC(=O)N1C(C(=O)O)Cc2c([nH]c3ccccc23)C1(C)C (stereo unspecified)	.	105.0	-4.1
CN(C)/C=C1/C=C(c2ccccc2)OC1=S	79.9*	99.0	-167.7
COc1ccc(NCC(=O)/C(C#N)=C(\C)Nc2ccc(OC)cc2)cc1	-3.0	97.0	-17.8
SMILES	MbtI inh	PV pol inh	MenB inh
CCCCc1ccc(CC(=O)O)cc1	2.1	102.0	-23.2
COc1ccccc1C(=O)NCCC(=O)Nc1cc(C(N)=O)cc(C(N)=O)c1	-2.4	99.0	-3.8
O=C(c1cc[n+]([O-])cc1)N1CCCCCC1	2.7	103.0	.
N[C@@H]1C[C@H]1c1ccccc1	5.9	99.0	36.4*
Cc1sc2nc(SCC(=O)c3ccc(O)cc3O)[nH]c(=O)c2c1C	87.8*	76.0*	12.6
CC(=O)N1CCN(C(=S)c2ccc(-c3cccc(Cl)c3Cl)o2)CC1	96.3*	102.0	-24.0
CN(C)c1ccc(NC(=S)c2ccccn2)cc1	68.5*	103.0	-61.3
COc1ccc2[nH]c(=O)c(CN(CCO)S(=O)(=O)c3ccc(Cl)c(C(F)(F)F)c3)cc2c1	23.4	100.0	32.5*
S=c1nc(C2COc3ccccc3O2)[nH][nH]1 (stereo unspecified)	.	106.0	6.6
OCC1OC(Oc2ccc(O)cc2)C(O)C(O)C1O (stereo unspecified)	2.0	101.0	-17.4
CC1CCCC(C)N1C(=O)CSc1nccn1C (stereo unspecified)	-6.0	98.0	.
O=C(NC1CCS(=O)(=O)C1)Sc1ccccc1 (stereo unspecified)	51.5*	104.0	15.0
CCN(CC)P1(=S)c2c(C)nn(CCC#N)c2N=C(c2ccc(F)cc2)N1C (stereo unspecified)	4.5	102.0	6.2
O=C(NCc1ccco1)C(=S)NCc1ccccc1	68.4*	99.0	-6.6
CCN(CC)c1ccc(C=C2C(=O)OC(c3ccccc3)OC2=O)cc1 (stereo unspecified)	.	115.0	-7.6
Cc1[nH]n(-c2nc3ccccc3[nH]2)c(=O)c1C1OC(=O)c2ccccc21 (stereo unspecified)	99.6*	62.0*	-21.3
Cn1c(N)c(C#N)c2c(c1=S)CCCC2	23.9	88.0*	-45.2
CCOCc1c(C(=O)Nc2cccc(C(=O)NC3CC3)c2)oc2ccccc12	-3.8	104.0	-12.9
